Assay results as given in ChEMBL document CHEMBL3988442, “University of Dundee, Small-Polar-MMV Screening Library” (2021).
About 13,000 (27%) of roughly 48,000 compounds showed an effect of 50% or more. The list shows a part of the results.

System: Wolbachia pipientis
Assay: Anti-Wolbachia Cell-Based Screen
Type: functional
Parameters: scale not given: in the data most compounds retested in dose-response had high values
Details: 5 µM

First: O=C1CO[C@H]2CN(Cc3cccnc3)C[C@H]2N1
Second: C[C@@H]1CN(Cc2cccnc2)C[C@]1(C)O
The “Percent Effect” value of the first is lower: 0.8904% for the first, 104.9% for the second.

First: COC(=O)N1C[C@H]2CC[C@@H]1CN(Cc1ccncc1)C2
Second: O=C(C1CCOCC1)N1C[C@H]2CC[C@@H]1CN(Cc1ccncc1)C2
The “Percent Effect” value of the first is lower: -3.604% for the first, 9.375% for the second.

Compared with Cc1ccc([C@]2(O)CC[C@H]3CN(Cc4ccncc4)C[C@H]32)nc1, Cc1ccc([C@]2(O)CC[C@H]3CN(Cc4cccnc4)C[C@H]32)nc1 is lower in “Percent Effect” value: 139.7% for the first, 129.8% for the second.

Going from Oc1cccc(CN2C[C@H]3CC[C@@H]2CN(Cc2cccnc2)C3)c1 to CC(C)OC(=O)N1C[C@H]2CC[C@@H]1CN(Cc1cccnc1)C2, the “Percent Effect” value falls from 8.491% to -10.82%.

Compared with Cc1ncsc1CN1C[C@@H]2CN(Cc3cccnc3)CCO[C@@H]2C1, C[C@@H]1CN(C2CCOC2)C[C@]12CCN(Cc1cccnc1)C2=O.O=C(O)C(F)(F)F.O=C(O)C(F)(F)F (stereo partly drawn) is lower in “Percent Effect” value: -8.283% for the first, -21.11% for the second.

Compared with COCCN1CC[C@]2(CN(Cc3cccnc3)C[C@H]2C)C1=O.O=C(O)C(F)(F)F.O=C(O)C(F)(F)F, COCCN1CC[C@]2(CN(Cc3ccccn3)C[C@H]2C)C1=O.O=C(O)C(F)(F)F.O=C(O)C(F)(F)F is lower in “Percent Effect” value: 106.1% for the first, -7.652% for the second.

First: CCCn1ncc(CN2CCCC(C(=O)c3ccc(SC)cc3)C2)c1C (stereo not drawn)
Second: CCn1cc(CN2CCCN(C(=O)Cc3ccc(C)nc3)CC2)cn1
The “Percent Effect” value of the first is lower: -6.021% for the first, 6.063% for the second.

Going from Cc1cccc2cc(CN3CCCN4CCC[C@H]4C3)c(=O)[nH]c12 to Cc1[nH]c2c(F)cccc2c1CC(=O)N1CCN(C2CCSCC2)CC1, the “Percent Effect” value rises from -11.16% to -2.752%.

Compared with c1cnc(N2CC[C@@H]3[C@@H]2CCN3Cc2cccs2)nc1, CCn1cc(CN2CCCN(C(=O)Cc3cccs3)CC2)cn1 is higher in “Percent Effect” value: -7.885% for the first, -6.845% for the second.

Compared with Cl.Cl.O=C1NC2(CCNCC2)CC1c1ccncc1 (stereo not drawn), Cl.O=C1NC2(CCNCC2)CC1c1ccccc1 (stereo not drawn) is lower in “Percent Effect” value: -8.002% for the first, -38.6% for the second.

First: CC(C)=CCN1C[C@H]2CC[C@@H]1CN(S(=O)(=O)c1cccnc1)C2
Second: Cc1ncccc1OCC(=O)N1CCN[C@H]2CS(=O)(=O)C[C@H]21
The “Percent Effect” value of the first is lower: -24.05% for the first, -3.722% for the second.

First: CNc1nc(C(=O)N2C[C@@H]3CCN(C)[C@@H]3C2)cs1
Second: Cc1cc(C(=O)NCC(=O)N2CCOCC2)nn1C(C)(C)C
The “Percent Effect” value of the first is lower: 2.53% for the first, 90.04% for the second.

Compared with Cc1ncc2c(c1CNC(=O)C1(C)CC1)CCNC2, Cl.Cl.Cn1cc(C(=O)NCc2cncc3c2CCNC3)cn1 is higher in “Percent Effect” value: -5.654% for the first, 102.3% for the second.

Compared with CN1CCc2c(CNC(=O)c3nccn3C)cncc2C1.Cl.Cl.Cl, CCCS(=O)(=O)N1CCc2c(COCC)cncc2C1.O=C(O)C(F)(F)F is lower in “Percent Effect” value: 16.49% for the first, 0.2019% for the second.

Going from Cc1nc(CC(=O)N2CCN(Cc3ccc(C#N)cc3)CC2)cs1 to CCn1ccnc1CN1CCCN(C(=O)Cc2csc(C)n2)CC1, the “Percent Effect” value rises from -1.564% to 120.7%.

First: CCn1ccnc1CN1CCCN(C(=O)Cc2ccc(C)cc2)CC1
Second: CCn1ccnc1CN1CCCN(C(=O)Cc2ccc(F)cc2)CC1
The “Percent Effect” value of the first is lower: 110.8% for the first, 115.9% for the second.

Compared with NC(=O)CN1CCCN(C(=O)Cc2ccc3ccccc3c2)CC1, NC(=O)CN1CCCN(C(=O)Cc2ccc(F)c(Br)c2)CC1 is lower in “Percent Effect” value: -1.177% for the first, -2.154% for the second.

First: CCc1nc(CN2CCCN(C(=O)Cc3cccs3)CC2)cs1
Second: CCn1ccnc1CN1CCCN(C(=O)Cc2ccc(C)s2)CC1
The “Percent Effect” value of the first is lower: -3.679% for the first, 99.83% for the second.

Compared with CCN1CCN(C(=O)Cc2ccc(S(=O)(=O)C(F)F)cc2)CC1, CCc1noc(CN2CCN(C(=O)Cc3ccc(F)cc3)CC2)n1 is lower in “Percent Effect” value: -2.606% for the first, -6.192% for the second.

Compared with CCCN1CCN(Cc2nccn2CC)C(C)C1 (stereo not drawn), CCn1ccnc1CN1CCCN(C(=O)Cc2ccc(C)nc2)CC1 is higher in “Percent Effect” value: -20.72% for the first, -2.19% for the second.

Compared with Cc1ccc(CC(=O)N2CCCN(Cc3nccn3C)CC2)cn1, CCn1ccnc1CN1CCCN(C(=O)Cc2ccccc2C)CC1 is higher in “Percent Effect” value: 118.2% for the first, 129.6% for the second.

Going from COCC(=O)NC[C@H]1C[C@@H]2CCN1C[C@@H]2CN1CCc2ccccc21 to COCCn1cncc1CN1CCC(C(C)=O)(c2ccccc2)CC1, the “Percent Effect” value falls from -6.803% to -9.89%.

Compared with CNCCc1nc2cc(F)ccc2[nH]1.Cl.Cl, CCn1cncc1Cn1ncc2ccccc2c1=O is higher in “Percent Effect” value: -2.58% for the first, 88.95% for the second.

First: COCC1CN(c2ccc(C#N)c(Cl)c2)CCO1 (stereo not drawn)
Second: N#Cc1ccc(S(=O)(=O)NCCn2ccnc2)cc1Cl
The “Percent Effect” value of the first is lower: -25.31% for the first, -8.716% for the second.

Compared with O=C(Cc1ccccc1)N1CCN(Cc2noc(C3CC3)n2)CC1, O=c1c2ccccc2cnn1Cc1cncn1C1CC1 is higher in “Percent Effect” value: 0.1776% for the first, 94.68% for the second.

Compared with COCCn1cncc1Cn1ncc2ccccc2c1=O, CC(Cc1cccc(Cl)c1)NC(=O)NCc1ncnn1C (stereo not drawn) is lower in “Percent Effect” value: 103.5% for the first, -5.872% for the second.

Going from CC(C)COC(=O)N1CCC2(CCNC2)C1.Cl (stereo not drawn) to CC(C)NC(=O)N1CCOC2(CCCNC2)C1 (stereo not drawn), the “Percent Effect” value rises from -11.51% to -11.25%.

Compared with CCN(C)c1ncc2c(c1C(=O)O)CCN(C1CCOC1)C2.O=C(O)C(F)(F)F.O=C(O)C(F)(F)F (stereo not drawn), CN(C)CCOCc1cncc2c1CCN(C1CCOC1)C2.O=C(O)C(F)(F)F.O=C(O)C(F)(F)F.O=C(O)C(F)(F)F (stereo not drawn) is higher in “Percent Effect” value: -4.446% for the first, 106.1% for the second.

Compared with CCS(=O)(=O)N1CCc2c(COCCN(C)C)cncc2C1.O=C(O)C(F)(F)F.O=C(O)C(F)(F)F, Cc1noc(C)c1CN1CCO[C@H]2CN(CC3CC3)C[C@H]21.O=C(O)C(F)(F)F.O=C(O)C(F)(F)F is lower in “Percent Effect” value: 97.71% for the first, -4.425% for the second.

First: Cc1noc(C)c1CN1CC[C@@H]2O[C@@H](COCC3CC3)CC[C@@H]21.O=C(O)C(F)(F)F
Second: CCOC[C@H]1CC[C@H]2[C@H](CCN2Cc2c(C)noc2C)O1.O=C(O)C(F)(F)F
The “Percent Effect” value of the first is lower: -0.7071% for the first, 4.615% for the second.

Compared with Cc1noc(C)c1CN1CC[C@H]2[C@H]1CCN2CC1CCOCC1.O=C(O)C(F)(F)F.O=C(O)C(F)(F)F, COCCN1C(=O)CC[C@@H]2[C@@H]1CCN2Cc1c(C)noc1C.O=C(O)C(F)(F)F is lower in “Percent Effect” value: 115.6% for the first, 103.6% for the second.

For CCOC[C@@H]1CC[C@H]2[C@H](CCN2Cc2c(C)noc2C)O1.O=C(O)C(F)(F)F, the “Percent Effect” value was 3.079%.
